NCOA3 inh: human NCOA3 inhibition. Q9Y6Q9. HEK293 GAL4-SRC3 luciferase reporter, luminescence. inhibition, % at 3.6 µM. 0.17% of 360,000 active. AID 588352;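 active means inhibition above a per-campaign cutoff, the mean of all compounds plus 3 SD, cut at about 60% in these data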;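 further: 0% = DMSO-treated cells and 100% = gossypol-treated cells at 36 µM; higher means less SRC3-driven luciferase light from the GAL4 reporter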
LRH-1 inv ag: suppresses constitutive activity of human LRH-1. HEK293T StAR-luciferase reporter, LRH-1 transfected, 24 h. inhibition, % at 3.6 µM. 0.13% of 360,000 active. AID 602396;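 active means inhibition above the mean inhibition of all tested compounds plus 3 SD, cut at about 73% in these data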;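 further: 0% = DMSO wells and 100% = reporter-only cells lacking LRH-1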
GalR3 antagonist: blocks the human galanin receptor 3. O60755. HEK293 GalR3-CNG cAMP membrane potential fluorescence; galR3 body fused to GalR1 C-terminus. inhibition, % at 3 µM. 0.44% of 360,000 active. AID 651719;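 active means inhibition above the screen-wide average plus 3 SD, cut at about 13% in these data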;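 further: forskolin and galanin both at EC90 stimulate the cells; cAMP rise reported by CNG channel membrane potential dye signal; 0% = forskolin plus galanin with DMSO and 100% = forskolin alone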
NCOA1 inh: inhibits human SRC1 coactivator; 0.12% of 360,000 active; AID 588354; inhibition, % at 3.6 µM; Q15788; HEK293 GAL4-SRC1 luciferase reporter, luminescence;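 active means inhibition above the campaign mean plus 3 SD, with each screening campaign given its own cutoff, cut at about 60% in these data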;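 further: 0% = DMSO treated cells and 100% = gossypol at 36 µM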
NCOA2 inhibitor: inhibits human steroid receptor coactivator 2; Q15596; HEK293 GAL4-SRC2 luciferase reporter, luminescence; inhibition, % at 9 µM; 0.17% of 370,000 active; AID 651957;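 active means inhibition above the mean inhibition of all tested compounds plus 3 SD, set per campaign, cut at about 52% in these data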;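 further: 0% = DMSO treated cells and 100% = cells given Gossypol at 36 µM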
NR2F2 inh: blocks human COUP-TFII nuclear receptor; HEK293T NGFI-A luciferase reporter, luminescence; inhibition, % at 8.6 µM; 0.7% of 370,000 active; AID 686940;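 active means inhibition above a per-plate cutoff, mean inhibition of test wells between control levels plus 3 SD, cut at about 38% in these data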;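 further: cells cotransfected with COUP-TFII expression vector driving the NGFI-A reporter; 0% = median of COUP-TF2 test wells and 100% = reporter-only cells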
Gal4-VP16 ctr: inhibits VP16 reporter, flagging COUP-TFII antagonist hits | inhibition, % at 8.5 µM | 25% of 2,500 active | HEK293 Gal4-VP16 luciferase reporter, luminescence | AID 687007 | shares compounds with NR2F2 inh; in the data active means inhibition above about 13%
COUP-TFII conf: confirmation of human COUP-TFII (NR2F2) inhibitors. shares compounds with NR2F2 inh. HEK293 NGFI-A luciferase reporter, luminescence. inhibition, % at 8.5 µM. 45% of 2,500 active;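 active means mean inhibition over three repeats above a set limit taken from the earlier primary screen, cut at about 38% in these data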;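 further: 100% = cells given the luciferase reporter alone without the COUP-TF2 vector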
Active calls of the source: *; · = no result shown. Hits are enriched below; roughly 1.1% of the tested compounds scored in any of these assays.

SMILES | NCOA3 inh | LRH-1 inv ag | GalR3 antagonist | NCOA1 inh | NCOA2 inhibitor | NR2F2 inh | Gal4-VP16 ctr | COUP-TFII conf
CCN(CC)S(=O)(=O)c1ccc(C)c(NC(=S)N2CCN(C/C=C/c3ccccc3)CC2)c1 | 23 | 17 | 0 | 12 | 12 | 43* | -10 | 24
O=S1(=O)c2ccc(N3CCCC3)cc2Oc2ccccc2CN1Cc1cn(Cc2ccc(F)cc2)nn1 | · | · | · | · | -37 | 18 | · | ·
O=C(Nc1ccc(-c2nc3ccccc3s2)cc1)c1cc(-n2cnnc2)ccc1Cl | -4 | 25 | -9 | -16 | -24 | 70* | -16 | 52*
O=c1[nH]c(=O)n(C2CC(O)C(CO)O2)cc1I (stereo not drawn) | 44 | -96 | -6 | 23 | -27 | 22 | · | ·
Nc1ccc(OC(=O)Nc2ccc(O)cc2)cc1 | 15 | 10 | -8 | -4 | 77* | 44* | 36* | 24
COCc1[nH]nc2c1C(c1ccccc1)NC2=O (stereo not drawn) | · | · | 2 | · | 17 | 2 | · | ·
CN(Cc1c(F)cccc1Cl)C(=O)c1cccc(S(=O)(=O)N2CCN(Cc3ccccc3)CC2)c1 | 0 | -6 | -4 | -7 | -5 | 13 | · | ·
COC(=O)C1=C(C)N(Cc2cccc(C(F)(F)F)c2)C(=NCc2ccc3c(c2)OCO3)NC1c1cccc(Cl)c1 (stereo not drawn) | · | · | -7 | · | 12 | -2 | · | ·
COC(=O)C1=C(C)N(Cc2cccc(C(F)(F)F)c2)C(=NCc2ccccc2C(F)(F)F)NC1c1ccc(Cl)cc1 (stereo not drawn) | · | · | -5 | · | 0 | -3 | · | ·
COc1cccc(C2=NCCc3cc4c(cc32)OCO4)c1OC | 7 | 10 | 1 | 6 | 14 | -15 | · | ·
CCCC/C(C)=N/NC(=O)CN(c1ccc(Br)cc1)S(=O)(=O)c1ccccc1 | 7 | 6 | -11 | -40 | 4 | 8 | · | ·
O=C(O)c1ccc(NC(=O)c2cccc(N3C(=O)C4C5CCC(C5)C4C3=O)c2)cc1 (stereo not drawn) | 9 | -11 | -2 | -20 | -14 | 8 | · | ·
O=C(OC(c1ccccc1)c1nccc2ccccc12)c1ccccc1 (stereo not drawn) | 70* | 76* | -7 | 67* | 61* | 81* | 53* | 87*
CCOC(=O)N1CCN(C(=O)Cc2cccc3ccccc23)CC1 | 11 | 3 | -5 | 1 | 20 | 8 | · | ·
Cc1ccc(NC(=O)COC(=O)c2ccc([N+](=O)[O-])s2)c(C)c1 | 1 | 19 | -2 | -13 | -18 | 10 | · | ·
CS(=O)(=O)N(CC(=O)N1CCN(Cc2ccc3c(c2)OCO3)CC1)Cc1ccc(Cl)cc1 | 8 | 55 | -10 | 19 | 9 | 40* | 10 | 20
CCNc1nc(-c2sc(NC(=O)C(C)(C)C)nc2C)c(-n2cc(-c3ccccc3)nn2)s1 | · | 61 | -6 | · | 13 | 66* | 2 | 41*
COC(=O)c1cc2c(c3c4cc(F)ccc4n(S(=O)(=O)c4cccc(C)c4)c13)C(=O)N(Cc1ccco1)C2 | · | · | -3 | · | 14 | -8 | · | ·
COc1ccc2c(c1)CCCN2C(=O)C1CCCN(S(=O)(=O)c2ccc(C(C)(C)C)cc2)C1 (stereo not drawn) | · | · | · | · | 36 | 48* | 5 | 19
Cc1ccc(-n2ncc3c(NCc4cccnc4)ncnc32)c(C)c1 | 21 | 17 | -3 | 20 | 19 | 41* | -12 | 24
COc1ccc(Br)cc1/C=C/C(=O)Nc1ccc2ccccc2c1 | -9 | -3 | -1 | -36 | 1 | -6 | · | ·
c1ccc(CN2CCCC3CC2c2ccccc23)cc1 (stereo not drawn) | · | · | -7 | · | -1 | 10 | · | ·
COc1ccc(CNc2ncnc3sccc23)cc1OC | 21 | 40 | -10 | -7 | 6 | 48* | -1 | 23
CC(=C1N=C(c2ccccc2)OC1=O)c1cccs1 | · | · | -4 | · | -2 | 10 | · | ·
O=C(OC12CCCN(C1)/C(=C/c1ccncc1)C2)c1ccco1 (stereo not drawn) | · | · | · | · | 2 | 38* | 5 | 23
SMILES | NCOA3 inh | LRH-1 inv ag | GalR3 antagonist | NCOA1 inh | NCOA2 inhibitor | NR2F2 inh | Gal4-VP16 ctr | COUP-TFII conf
COc1ccccc1C(=O)Nc1nc2cc3c(cc2s1)OCCO3 | -113 | -144 | · | -110 | · | · | · | ·
CCOC(=O)C1CCCN(S(=O)(=O)c2ccc(S(=O)(=O)N(CC)CC)cc2)C1 (stereo not drawn) | 26 | 43 | 92* | 7 | 17 | 68* | 10 | 66*
Cc1ccc(-c2c[n+](Cc3cccc(Cl)c3)c3n2CCC3)cc1 | 34 | 24 | -3 | 16 | 11 | 38* | 4 | 8
CCOC(=O)C1(Cc2ccc(Cl)cc2)CCN(C(C)Cc2ccc(O)c(OC)c2)CC1 (stereo not drawn) | 11 | 17 | -12 | -11 | 34 | 53* | 2 | 16
O=S1(=O)c2ccc(Br)cc2OC[C@@H](Cc2ccccc2)N1Cc1cn(CCC2OCCCO2)nn1 | · | · | · | · | -25 | -18 | · | ·
CC(=O)N1CCOc2ccc(S(=O)(=O)NCC3CCC(C(=O)Nc4ccc(C)cn4)CC3)cc21 (stereo not drawn) | 25 | 37 | -10 | 8 | 37 | 39* | 9 | 24
Cc1noc(C)c1CSCC(=O)N1CCN(c2ccc([N+](=O)[O-])cc2)CC1 | 13 | 30 | -5 | 5 | 19 | 38* | 2 | 26
Cc1ccc(/C=C/c2nc3ccccc3s2)s1 | -33 | -21 | -5 | -105 | -18 | 11 | · | ·
COc1ccc(CC(=O)Nc2cc(S(=O)(=O)N3CCCCC3)ccc2C)cc1OC | 24 | 36 | 1 | 5 | 22 | 60* | 0 | 48*
Cc1ccc(NC(=S)NNC(=O)CSc2nnc(-c3ccc(C)cc3)n2C2CCCCC2)cc1 | · | · | · | · | 7 | 8 | · | ·
Cc1ccc2nc(-c3ccc4c(c3)OCCO4)cn2c1 | 39 | 10 | -5 | 37 | 70* | 77* | 54* | 71*
COCCNC(=S)N(C)[C@H]1C[C@H]2c3[nH]c4cccc(-c5ccccc5)c4c3CCN2C(=O)[C@H]1[C@H](C)O | · | · | -4 | · | 14 | 13 | · | ·
O=C(CSc1nc2nc(-c3cccs3)cc(C(F)(F)F)c2c(=O)[nH]1)C(F)(F)F | 17 | -13 | -10 | 17 | 34 | 38* | -3 | 36
Cc1ccoc1C(=O)Nc1ccc(CC(=O)O)cc1 | 16 | 0 | 4 | -18 | 83* | 76* | 70* | 66*
CC(C)(C)C(=O)Nc1ccc(N=Nc2ccccc2)cc1 | 51 | 38 | -4 | 52 | 46 | 66* | -9 | 60*

Screening results as filed in PubChem BioAssay.
